# From PubChem BioAssay
# Inconclusive results are not listed. For part of these data: Results with a measured potency or affinity are listed apart. Activity calls are given as the source filed them. Unless noted, no rule for the calls is given here.
# What was measured:
# [1] = target: Cell division control protein 42 homolog (Homo sapiens) (UniProt P60953); assay: activated mutant Cdc42 GTP-binding inhibitors, dose response, biochemical, multiplex bead flow cytometry, Bodipy-FL-GTP (AID 1333;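 active = fitted half-maximal concentration within the tested dose range, moderate curve steepness, a statistically real signal drop, and little compound fluorescence or tag-binding interference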)
# [2] = target: Cell division control protein 42 homolog (Homo sapiens) (UniProt P60953); assay: wildtype Cdc42 GTP-binding inhibitors, dose response, biochemical, multiplex bead flow cytometry, Bodipy-FL-GTP (AID 1334;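 active = fitted half-maximal concentration within the tested range, moderate curve steepness, significant signal drop, and little compound fluorescence or bead-linkage interference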); conditions: bead-based flow cytometry, Bodipy-FL-GTP binding to GST-Cdc42; at 100 µM (top of the series) unless noted
# [3] = target: GTPase HRas (Homo sapiens) (UniProt P01112); assay: inhibitors of GTP binding to wildtype Ras, dose response, biochemical, multiplex bead flow cytometry (AID 1335;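 active = fitted half-maximal concentration within 10 nM to 100 µM, steepness 0.5 to 2, significant signal drop, low assay interference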); conditions: bead-based flow cytometry, Bodipy-GTP binding to GST-Ras; at 100 µM (top of the series) unless noted
# [4] = test system: Ras-related protein Rab-7a (dog), GTP binding; assay: Rab7 GTP binding inhibitors, potency, dose response, biochemical, wildtype, multiplex bead flow cytometry (AID 1336)
# [5] = target: Ras-related C3 botulinum toxin substrate 1 (Homo sapiens) (UniProt P63000); assay: wildtype Rac1 GTP binding inhibitors, dose response, biochemical, multiplex bead flow cytometry (AID 1340;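 active = dose curve with midpoint inside tested range, moderate steepness, plateau gap beyond fit error, low compound glow and bead-link interference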); conditions: GST-Rac1 beads, Bodipy-FL-GTP binding; at 100 µM (top of the series) unless noted
# [6] = target: GTPase HRas (Homo sapiens) (UniProt P01112); assay: activated Ras mutant GTP binding inhibitors, dose response, biochemical, multiplex bead flow cytometry (AID 1341;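 active = dose-response curve with midpoint inside the tested range, moderate steepness, significant amplitude and little compound fluorescence or bead-attachment interference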;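 also: GST-tagged constitutively activated Ras mutant immobilized on beads and multiplexed with other GTPases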)
# [7] = RPL19A-GFP modulators, yeast TOR pathway, confirmation, cell-based, S. cerevisiae, flow cytometry, cherry picks, mother/daughter gates (AID 2270;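 active = GFP response below 50% of the DMSO control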); conditions: S. cerevisiae RPL19A-GFP strain, 3 h, at 10 µM, stronger effect = lower value, 100 = same GFP as DMSO wells
# [8] = LAP4-GFP expression modulators in yeast, confirmation, cell-based, cherry picks, flow cytometry, mother/daughter gates (AID 2271;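 active = GFP response above 150% of the DMSO control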;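 also: ratio of sample to DMSO plate mean so 100% equals DMSO level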); conditions: S. cerevisiae LAP4-GFP strain, 3 h, at 10 µM, stronger effect = higher value, 100 means same as DMSO control
# [9] = modulators of MEP2-GFP levels in yeast, confirmation, S. cerevisiae, flow cytometry GFP, cherry picks (AID 2272;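 active = GFP response above 150% of the DMSO control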;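 also: ratio of well signal to plate DMSO mean so 100% equals DMSO level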); conditions: S. cerevisiae MEP2-GFP strain, 3 h, at 10 µM, stronger effect = higher value
# [10] = AGP1-GFP expression modulators, hit retest, confirmation, cell-based, flow cytometry, S. cerevisiae, cherry picks (AID 2273;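 active = GFP response above 150% of the DMSO level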;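 also: median GFP channel fluorescence over the whole cell population gate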); conditions: S. cerevisiae AGP1-GFP strain, 3 h, at 10 µM
# [11] = modulators of CIT2-GFP expression in yeast, confirmation, S. cerevisiae, GFP fusion, cherry picks, mother/daughter gates (AID 2274;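 active = GFP response above 150% of the DMSO level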); conditions: S. cerevisiae CIT2-GFP strain, flow cytometry, 3 h, at 10 µM, stronger effect = higher value
# [12] = yeast TOR pathway RPL19A-GFP modulators, primary screen, cell-based, S. cerevisiae, multiplex flow cytometry (AID 1862; in the data active = percent of DMSO control GFP below about 86%;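 also: lower values mimic rapamycin by blocking the RPL19A rise seen in DMSO cells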); conditions: S. cerevisiae RPL19A-GFP strain, flow cytometry fluorescence, 3 h; at 10 µM; stronger effect = lower value
# [13] = modulators of MEP2-GFP levels in yeast, primary screen, S. cerevisiae, multiplex flow cytometry (AID 1867;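 active = GFP response, as percent of the DMSO control, above the screen-wide mean plus 3 SD, about 139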;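 also: median GFP channel fluorescence of barcode-gated MEP2-GFP cells measured by flow cytometry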); conditions: S. cerevisiae MEP2-GFP strain, 3 h, at 10 µM, stronger effect = higher value, 100% means same as DMSO wells
# [14] = modulators of CIT2-GFP expression in yeast, primary screen, S. cerevisiae, GFP fusion, multiplex flow cytometry (AID 1870;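 active = percent response above a set limit, the screen-wide mean plus 3 SD, cut at about 130% in these data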;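 also: barcoded CIT2-GFP strain pooled with four other GFP strains with rapamycin as positive control; median GFP fluorescence per well over plate mean of DMSO wells so 100% = DMSO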); conditions: 3 h, at 10 µM, stronger effect = higher value
# [15] = modulators of LAP4-GFP expression in yeast, primary screen, S. cerevisiae, multiplex flow cytometry (AID 1873;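 active = GFP signal, as percent of the solvent control, above the screen mean plus 3 SD, about 149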); conditions: 3 h, at 10 µM, stronger effect = higher value
# [16] = modulators of AGP1-GFP expression in yeast TOR pathway, primary screen, cell-based, multiplex flow cytometry, S. cerevisiae (AID 1887;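 active = GFP signal above the screen-wide mean plus 3 SD, that is over about 124.5% of the solvent control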;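 also: AGP1-GFP fusion strain of S. cerevisiae within a five-strain barcoded multiplex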); conditions: 3 h, at 10 µM, stronger effect = higher value
# [17] = inhibitors of CD8+ T cell-vesicle binding, pilot screen, LFA-1/ICAM-1 modulator project, MLPCN validation set, flow cytometry (AID 2523;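 active = response below a set limit, under 55% cells CD8-positive and vesicle-bound, and CD8 cells' 90th-percentile brightness under 279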;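 as to vesicle binding response: mean PE anti-B7-1 fluorescence of CD8+ cells relative to row control; 100% = QL9-loaded vesicles with DMSO vehicle in the same plate row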); conditions: 2C mouse CD8+ T cells, at 7 µM, stronger effect = lower value; double positive events: measured here: CD8+/vesicle+ event percentage
# [18] = target: Integrin beta-1 (Homo sapiens) + Integrin alpha-4 (Homo sapiens) (UniProt P13612+P05556); assay: inhibition of HUTS-21 binding to VLA-4, pilot screen, VLA-4 allosteric modulator project, U937 cells, HUTS-21 mAb, flow cytometry, validation set (AID 2674;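 active = inhibition above 50%, about 3 SD of the validation set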;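 also: antibody binding induced by the VLA-4 ligand LDV present at three times its Kd; 0% = LDV ligand with antibody and no compound and 100% = antibody without LDV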); conditions: HUTS-21 LIBS mAb binding, at 6.7 µM, stronger effect = higher value, binding induced by LDV ligand
# [19] = superoxide lowering in aged yeast cells, pilot screen, validation compound set (AID 2706;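 active = superoxide response below 65% of plate, a cut near 3 SD across the whole screen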;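 also: yeast exposed to compound for one week at 30 degrees C before staining; 100% = mean of all compound wells on the same plate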); conditions: S. cerevisiae aging, superoxide DHE fluorescence; at 10 µM; stronger effect = lower value
# [20] = target: Beta-adrenergic receptor kinase 1 (Homo sapiens) (UniProt P25098); assay: GRK2 binders displacing RNA aptamer, biochemical, validation, human GRK2, bead flow cytometry (AID 488806;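 active = aptamer binding inhibition above 30%, about 3 SD of noise from non-fluorescent compounds; inactive = inhibition at or below 30%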); conditions: bead-bound GRK2, FAM-aptamer displacement, at 10 µM, stronger effect = higher value
# [21] = target: Beta-2 adrenergic receptor (Homo sapiens) (UniProt P07550); assay: beta2AR agonists driving receptor internalization, pilot screen, cell-based, FAP fluorogen, flow cytometry, validation set (AID 504459;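 active = percent response above 42, roughly 3 SD of non-fluorescent test compounds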;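 also: agonist-driven loss of surface beta2AR via internalization measured by FAP dye flow cytometry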); conditions: Am2.2-beta2AR cells, FAP surface receptor flow cytometry; at 10 µM; stronger effect = higher value
# [22] = target: AP-2 complex subunit beta (Homo sapiens) (UniProt P63010); assay: inhibitors of arrestin peptide binding to AP2, pilot screen, biochemical, validation set, GST-AP2 beads, flow cytometry (AID 504541;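 active = inhibition above 54%, about 3 SD of non-fluorescent compounds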;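 also: AP2 carries R879A mutation and is captured from E. coli lysate; bead-bound FITC arrestin peptide fluorescence measuring arrestin peptide binding to AP2; 0% = DMSO wells and 100% = excess unlabeled arrestin peptide control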); conditions: FITC arrestin peptide, at 10 µM, stronger effect = higher value, AP2 beta2 appendage fragment, R879A mutant
# [23] = yeast V-ATPase proton transport modulators, S. cerevisiae, pHLuorin, HTS validation (AID 504600; in the data active = response above about 15%;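 also: plate controls were DMSO for no effect and reference compound for full effect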); conditions: S. cerevisiae pHLuorin cytosolic pH, at 10 µM, stronger effect = higher value
# [24] = test system: anti-desmoglein-3 scFv antibody binding to human DSG3; assay: inhibitors of anti-DSG3 scFv binding to DSG3, pilot screen, biochemical, validation compound set, bead-based, flow cytometry (AID 588368;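 active = binding below the plate cutoff, the plate median minus 3 SD, with a reading above zero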;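 also: signal is the median channel fluorescence of bead-bound GFP antibody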); conditions: Protein G beads, DSG3-Fc, scFv-GFP binding, at 10 µM, stronger effect = lower value
# [25] = inhibitors of fungal efflux pumps CDR1, CDR2, MDR1, pilot screen, validation compound set, multiplex, phenotypic (AID 588506;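 active = efflux inhibition above 0.42, the validation set average plus 4 SD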;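 also: Nile Red retained in cells so higher fluorescence means more efflux inhibition; 0 = negative control wells and 1 = enniatin B 25 µM full block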); conditions: S. cerevisiae pump-expressing triplex, Nile Red efflux flow cytometry; at 10 µM; stronger effect = higher value; the pumps come from Candida albicans
# [26] = target: ATP-binding cassette sub-family B member 6 (Homo sapiens) (UniProt Q9NP58); assay: ABCB6 transporter inhibitors, pilot screen, K562-ABCB6 cells, flow cytometry, validation set (AID 588550;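 active = inhibition above the screen-wide mean plus 3 SD, about 51%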;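 also: 0% = DMSO wells and 100% = benzethonium chloride 70 µM positive control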); conditions: K562-ABCB6 porphyrin accumulation, 1 h, at 10 µM, stronger effect = higher value
# [27] = promoters of myeloid differentiation in arrested cells, primary screen, cell-based, GFP/MAC1 double positive, flow cytometry, validation set (AID 588685;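 active = differentiation response of at least 50%, scaled between solvent and reference control, from cells with both markers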;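 also: compound exposure lasts four days before antibody staining and flow analysis; 0% = DMSO wells and 100% = 5 µM fulvestrant positive control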); conditions: ER-HoxA9 marrow cells, stronger effect = higher value, normalized: vehicle 0, fulvestrant 100
# [28] = measured here: daughter cell gate
# [29] = measured here: mother cell gate
# [30] = measured here: daughter cell gate response
# [31] = measured here: mother cell gate response
# GTPase HRas (Homo sapiens), sequence (P01112 whole entry, looked up): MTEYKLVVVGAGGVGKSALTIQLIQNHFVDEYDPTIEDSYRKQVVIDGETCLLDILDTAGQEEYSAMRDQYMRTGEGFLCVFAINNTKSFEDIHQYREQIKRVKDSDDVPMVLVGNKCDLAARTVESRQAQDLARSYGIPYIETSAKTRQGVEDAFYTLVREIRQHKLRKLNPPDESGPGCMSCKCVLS
# Cell division control protein 42 homolog (Homo sapiens), sequence (P60953 whole entry, looked up): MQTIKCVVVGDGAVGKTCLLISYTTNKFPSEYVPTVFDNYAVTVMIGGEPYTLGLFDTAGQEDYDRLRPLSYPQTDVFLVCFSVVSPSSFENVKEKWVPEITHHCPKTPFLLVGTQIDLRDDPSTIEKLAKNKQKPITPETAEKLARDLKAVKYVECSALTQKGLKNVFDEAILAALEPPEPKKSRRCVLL
# Integrin beta-1 (Homo sapiens) + Integrin alpha-4 (Homo sapiens), sequence (P05556 whole entry, looked up): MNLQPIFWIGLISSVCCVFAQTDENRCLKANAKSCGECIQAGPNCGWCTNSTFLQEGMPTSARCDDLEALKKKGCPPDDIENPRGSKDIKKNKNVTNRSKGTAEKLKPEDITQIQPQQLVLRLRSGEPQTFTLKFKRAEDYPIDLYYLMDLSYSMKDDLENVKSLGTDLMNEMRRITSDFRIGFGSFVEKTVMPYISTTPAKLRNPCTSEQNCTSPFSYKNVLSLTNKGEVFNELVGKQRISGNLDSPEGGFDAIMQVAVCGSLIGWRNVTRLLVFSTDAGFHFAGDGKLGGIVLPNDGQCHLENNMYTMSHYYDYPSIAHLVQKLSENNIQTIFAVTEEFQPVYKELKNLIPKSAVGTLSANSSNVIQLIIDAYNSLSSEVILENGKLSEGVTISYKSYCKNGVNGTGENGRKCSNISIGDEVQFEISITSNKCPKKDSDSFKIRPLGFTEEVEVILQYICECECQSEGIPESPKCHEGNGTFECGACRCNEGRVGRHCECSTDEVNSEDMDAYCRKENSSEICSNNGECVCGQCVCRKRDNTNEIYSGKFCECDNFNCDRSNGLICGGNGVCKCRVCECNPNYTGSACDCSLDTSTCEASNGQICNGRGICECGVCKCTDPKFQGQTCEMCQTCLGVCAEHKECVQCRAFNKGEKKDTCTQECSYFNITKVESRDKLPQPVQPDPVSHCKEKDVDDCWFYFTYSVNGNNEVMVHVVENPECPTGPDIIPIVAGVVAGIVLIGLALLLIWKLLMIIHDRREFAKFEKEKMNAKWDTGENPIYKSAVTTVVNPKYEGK
# Integrin beta-1 (Homo sapiens) + Integrin alpha-4 (Homo sapiens), sequence (P13612 whole entry, looked up): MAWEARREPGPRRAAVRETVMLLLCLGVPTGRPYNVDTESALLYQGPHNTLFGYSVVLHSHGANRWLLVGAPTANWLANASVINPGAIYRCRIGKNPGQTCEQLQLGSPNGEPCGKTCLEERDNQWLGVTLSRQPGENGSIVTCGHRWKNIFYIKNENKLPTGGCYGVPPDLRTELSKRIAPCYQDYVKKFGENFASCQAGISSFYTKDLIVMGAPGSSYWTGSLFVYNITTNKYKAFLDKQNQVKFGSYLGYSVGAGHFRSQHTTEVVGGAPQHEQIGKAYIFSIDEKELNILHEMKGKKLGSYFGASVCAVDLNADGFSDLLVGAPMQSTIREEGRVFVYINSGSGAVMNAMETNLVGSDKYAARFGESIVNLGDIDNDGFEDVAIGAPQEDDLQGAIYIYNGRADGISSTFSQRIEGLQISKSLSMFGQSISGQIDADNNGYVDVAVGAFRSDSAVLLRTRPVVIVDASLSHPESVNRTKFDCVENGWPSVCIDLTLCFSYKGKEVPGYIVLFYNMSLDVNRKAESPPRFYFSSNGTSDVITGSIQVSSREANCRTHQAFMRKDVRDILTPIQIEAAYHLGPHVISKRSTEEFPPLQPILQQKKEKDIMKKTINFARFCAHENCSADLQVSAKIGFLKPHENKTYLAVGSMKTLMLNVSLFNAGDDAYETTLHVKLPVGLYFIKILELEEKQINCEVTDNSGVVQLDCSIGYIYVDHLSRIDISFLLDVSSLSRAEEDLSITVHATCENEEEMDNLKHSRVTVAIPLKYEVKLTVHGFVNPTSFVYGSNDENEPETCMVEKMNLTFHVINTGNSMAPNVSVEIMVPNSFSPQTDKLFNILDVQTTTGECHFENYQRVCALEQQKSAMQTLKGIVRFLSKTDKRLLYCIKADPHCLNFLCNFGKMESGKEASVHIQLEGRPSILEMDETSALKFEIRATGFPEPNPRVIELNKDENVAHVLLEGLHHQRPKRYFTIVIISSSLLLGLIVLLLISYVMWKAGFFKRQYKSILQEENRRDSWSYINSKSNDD
# AP-2 complex subunit beta (Homo sapiens), sequence (P63010 whole entry, looked up, the tested form may be a part, one chain of several): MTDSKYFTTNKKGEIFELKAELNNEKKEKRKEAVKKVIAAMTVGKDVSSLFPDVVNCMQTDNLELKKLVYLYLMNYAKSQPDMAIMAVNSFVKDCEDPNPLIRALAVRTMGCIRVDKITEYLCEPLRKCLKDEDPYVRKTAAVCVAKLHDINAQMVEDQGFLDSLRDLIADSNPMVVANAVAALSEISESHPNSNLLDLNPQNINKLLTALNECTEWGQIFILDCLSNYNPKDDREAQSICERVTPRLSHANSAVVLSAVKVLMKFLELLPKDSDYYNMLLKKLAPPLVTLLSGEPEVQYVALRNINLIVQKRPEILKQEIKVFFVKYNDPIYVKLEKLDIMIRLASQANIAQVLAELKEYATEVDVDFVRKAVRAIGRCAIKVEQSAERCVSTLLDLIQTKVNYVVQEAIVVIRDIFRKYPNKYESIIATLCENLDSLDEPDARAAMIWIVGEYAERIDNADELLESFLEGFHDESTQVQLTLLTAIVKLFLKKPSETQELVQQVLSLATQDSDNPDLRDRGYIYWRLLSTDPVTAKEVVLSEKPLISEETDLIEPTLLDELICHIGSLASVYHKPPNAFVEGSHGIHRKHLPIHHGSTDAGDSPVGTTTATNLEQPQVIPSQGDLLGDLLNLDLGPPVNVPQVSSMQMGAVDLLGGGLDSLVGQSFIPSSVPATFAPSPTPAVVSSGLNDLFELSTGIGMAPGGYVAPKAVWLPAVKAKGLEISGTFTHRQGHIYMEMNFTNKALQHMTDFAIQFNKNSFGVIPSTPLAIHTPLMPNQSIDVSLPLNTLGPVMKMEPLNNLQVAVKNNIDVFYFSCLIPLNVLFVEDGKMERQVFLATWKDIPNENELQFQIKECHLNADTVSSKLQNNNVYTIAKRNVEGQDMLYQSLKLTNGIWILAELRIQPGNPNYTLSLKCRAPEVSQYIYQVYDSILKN
# Beta-2 adrenergic receptor (Homo sapiens), sequence (P07550 whole entry, looked up): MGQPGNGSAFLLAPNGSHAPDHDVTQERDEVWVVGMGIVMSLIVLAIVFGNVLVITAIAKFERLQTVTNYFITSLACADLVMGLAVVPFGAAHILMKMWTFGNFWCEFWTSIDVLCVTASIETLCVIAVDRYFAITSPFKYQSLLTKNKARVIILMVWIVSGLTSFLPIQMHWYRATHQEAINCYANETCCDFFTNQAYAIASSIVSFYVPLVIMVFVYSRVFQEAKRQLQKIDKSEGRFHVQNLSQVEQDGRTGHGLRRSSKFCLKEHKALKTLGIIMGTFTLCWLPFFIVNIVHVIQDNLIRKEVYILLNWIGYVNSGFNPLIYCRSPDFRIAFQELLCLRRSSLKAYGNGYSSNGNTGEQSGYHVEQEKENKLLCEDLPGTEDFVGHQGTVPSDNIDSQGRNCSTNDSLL
# Beta-adrenergic receptor kinase 1 (Homo sapiens), sequence (P25098 whole entry, looked up): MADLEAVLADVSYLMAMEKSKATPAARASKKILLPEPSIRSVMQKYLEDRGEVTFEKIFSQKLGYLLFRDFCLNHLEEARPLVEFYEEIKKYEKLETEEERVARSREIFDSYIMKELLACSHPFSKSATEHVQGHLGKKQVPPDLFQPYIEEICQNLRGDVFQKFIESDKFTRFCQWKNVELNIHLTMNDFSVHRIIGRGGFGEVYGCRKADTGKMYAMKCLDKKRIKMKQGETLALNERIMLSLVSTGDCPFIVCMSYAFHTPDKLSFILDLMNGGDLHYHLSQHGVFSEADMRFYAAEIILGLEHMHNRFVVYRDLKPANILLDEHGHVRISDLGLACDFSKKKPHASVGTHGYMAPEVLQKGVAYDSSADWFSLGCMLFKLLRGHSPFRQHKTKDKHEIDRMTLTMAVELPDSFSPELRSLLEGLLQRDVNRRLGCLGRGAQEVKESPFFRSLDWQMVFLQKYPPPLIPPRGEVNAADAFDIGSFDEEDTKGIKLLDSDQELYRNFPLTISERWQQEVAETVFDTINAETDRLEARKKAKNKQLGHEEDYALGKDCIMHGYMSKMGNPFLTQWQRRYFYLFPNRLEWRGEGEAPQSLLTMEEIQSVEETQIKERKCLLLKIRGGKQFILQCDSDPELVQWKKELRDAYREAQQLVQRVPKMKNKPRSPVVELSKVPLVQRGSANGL
smiles,measurement,setting,value
O=C(NNc1nc(-c2ccccc2)c2cc(Br)ccc2n1)c1ccc(S(=O)(=O)N2CCOCC2)cc1,outcome,[1],inactive
same,"fluorescence, percent of control (lower = inhibition)",[2],40.3%
same,"GTP binding, percent of control",[3],53.5%
same,outcome,[4],inactive
same,"GTP binding signal, raw median fluorescence (lower = inhibition) (MCF (arbitrary fluorescence units))",[5],124
same,outcome,[6],inactive
O=C(CN1C(=O)C2C3c4ccccc4C(c4ccccc43)C2C1=O)Nc1cccc(C(=O)O)c1 (centres undefined),outcome,[1],inactive
same,"fluorescence, percent of control (lower = inhibition)",[2],46.1%
same,"GTP binding, percent of control",[3],58.8%
same,outcome,[4],inactive
same,"GTP binding signal, raw median fluorescence (lower = inhibition) (MCF (arbitrary fluorescence units))",[5],165
same,outcome,[6],inactive
CC(C)CCNC(=O)CN(CCN1CCOCC1)C(=O)Cn1nnc(-c2ccc(F)cc2)n1,outcome,[1],inactive
same,"fluorescence, percent of control (lower = inhibition)",[2],97.1%
same,"GTP binding, percent of control",[3],162%
same,outcome,[4],inactive
same,"GTP binding signal, raw median fluorescence (lower = inhibition) (MCF (arbitrary fluorescence units))",[5],188
same,outcome,[6],inactive
Oc1c(C=Nc2ccccc2)sc(=S)n1Cc1ccccc1,outcome,[1],inactive
same,"fluorescence, percent of control (lower = inhibition)",[2],34.6%
same,"GTP binding, percent of control",[3],75.7%
same,outcome,[4],inactive
same,"GTP binding signal, raw median fluorescence (lower = inhibition) (MCF (arbitrary fluorescence units))",[5],232
same,outcome,[6],inactive
CCNC(=O)c1cc2c(=O)n3cccc(C)c3nc2n(CCc2ccccc2)c1=N,outcome,[1],inactive
same,"fluorescence, percent of control (lower = inhibition)",[2],74%
same,"GTP binding, percent of control",[3],113%
same,outcome,[4],inactive
same,"GTP binding signal, raw median fluorescence (lower = inhibition) (MCF (arbitrary fluorescence units))",[5],126
same,outcome,[6],inactive
CCOc1nnc(C)c2c(C)n(-c3cccc(Cl)c3)nc12,outcome,[1],inactive
same,"fluorescence, percent of control (lower = inhibition)",[2],155%
same,"GTP binding, percent of control",[3],168%
same,outcome,[4],inactive
same,"GTP binding signal, raw median fluorescence (lower = inhibition) (MCF (arbitrary fluorescence units))",[5],312
same,outcome,[6],inactive
Cc1ccc(C(C)C)c(OCCSc2nc3ccccc3n2CC(=O)O)c1,outcome,[1],inactive
same,"fluorescence, percent of control (lower = inhibition)",[2],56.7%
same,"GTP binding, percent of control",[3],86.4%
same,outcome,[4],inactive
same,"GTP binding signal, raw median fluorescence (lower = inhibition) (MCF (arbitrary fluorescence units))",[5],32.1
same,outcome,[6],inactive
COC(=O)n1c(=S)oc2cc(Cl)ccc21,outcome,[1],inactive
same,"fluorescence, percent of control (lower = inhibition)",[2],58.3%
same,"GTP binding, percent of control",[3],154%
same,outcome,[4],inactive
same,"GTP binding signal, raw median fluorescence (lower = inhibition) (MCF (arbitrary fluorescence units))",[5],170
same,outcome,[6],inactive
same,GFP response vs DMSO,[7],106% (inactive)
same,GFP response vs DMSO,[7]; [28],93.9%
same,GFP response vs DMSO,[7]; [29],94.5%
same,GFP response relative to DMSO,[8],126% (inactive)
same,GFP response relative to DMSO,[8]; [30],105%
same,GFP response relative to DMSO,[8]; [31],110%
same,GFP response vs DMSO,[9],141% (inactive)
same,"GFP response, % of DMSO",[10],111% (inactive)
same,"GFP response, % of DMSO",[11],121% (inactive)
same,"GFP response, % of DMSO",[11]; [28],98.3%
same,"GFP response, % of DMSO",[11]; [29],100%
O=C1c2ccccc2-c2onc3ccc(Oc4ccccc4)c1c23,outcome,[1],inactive
same,"fluorescence, percent of control (lower = inhibition)",[2],27.9%
same,"GTP binding, percent of control",[3],46.3%
same,outcome,[4],inactive
same,"GTP binding signal, raw median fluorescence (lower = inhibition) (MCF (arbitrary fluorescence units))",[5],183
same,outcome,[6],inactive
same,GFP response vs DMSO,[7],86.5% (inactive)
same,GFP response vs DMSO,[7]; [28],86.6%
same,GFP response vs DMSO,[7]; [29],85.9%
same,GFP response relative to DMSO,[8],147% (inactive)
same,GFP response relative to DMSO,[8]; [30],136%
same,GFP response relative to DMSO,[8]; [31],150%
same,GFP response vs DMSO,[9],113% (inactive)
same,"GFP response, % of DMSO",[10],84.3% (inactive)
same,"GFP response, % of DMSO",[11],95.2% (inactive)
same,"GFP response, % of DMSO",[11]; [28],94.8%
same,"GFP response, % of DMSO",[11]; [29],94.4%
COc1cc2c(cc1OC)-c1cc(NC3CCCCCC3)nc(=O)n1CC2,outcome,[1],inactive
same,"fluorescence, percent of control (lower = inhibition)",[2],34.3%
same,"GTP binding, percent of control",[3],69.8%
same,outcome,[4],inactive
same,"GTP binding signal, raw median fluorescence (lower = inhibition) (MCF (arbitrary fluorescence units))",[5],145
same,outcome,[6],inactive
same,percent of DMSO control GFP,[12],100% (inactive)
same,GFP response vs DMSO,[13],100% (inactive)
same,percent response of DMSO control,[14],109% (inactive)
same,GFP response vs DMSO,[15],94.7% (inactive)
same,"GFP response, % of DMSO",[16],95.9% (inactive)
same,double positive events,[17],62.4%
same,vesicle binding response,[17],601% (inactive)
same,inhibition,[18],-22.2% (inactive)
same,superoxide response (% of plate),[19],98.3% (inactive)
same,aptamer binding inhibition,[20],0% (inactive)
same,response,[21],-1.14% (inactive)
same,inhibition,[22],17% (inactive)
same,response,[23],-1.05% (inactive)
same,binding (% of control),[24],107% (inactive)
same,efflux inhibition (fraction of control),[25],0.21 (inactive)
same,inhibition,[26],-6% (inactive)
same,differentiation response,[27],7.09% (inactive)
